Source: PubChem
In the library only some 2.9% were active in any assay of this set; here they are far more common.
S1P4 agonist: activates the human S1P4 receptor. S1P4-expressing cell line, agonist reporter assay. activation, % at 4.98 µM. 220,000 tested, 0.35% active. AID 1509; in the data active = activation above about 11%
Target sequence (O95977 whole entry, looked up): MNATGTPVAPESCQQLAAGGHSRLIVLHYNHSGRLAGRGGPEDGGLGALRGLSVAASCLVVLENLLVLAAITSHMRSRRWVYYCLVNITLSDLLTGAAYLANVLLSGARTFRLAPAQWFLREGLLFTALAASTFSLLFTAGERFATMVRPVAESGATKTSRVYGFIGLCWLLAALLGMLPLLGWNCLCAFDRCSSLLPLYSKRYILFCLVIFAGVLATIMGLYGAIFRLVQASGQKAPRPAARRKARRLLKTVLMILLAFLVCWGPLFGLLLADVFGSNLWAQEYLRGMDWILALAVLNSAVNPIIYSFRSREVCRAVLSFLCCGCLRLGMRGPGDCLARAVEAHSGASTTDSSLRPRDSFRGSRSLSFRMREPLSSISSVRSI
Hsp70 activator: switches on Hsp70 transcription | HeLa Hsp70 promoter luciferase reporter, luminescence; scaled: vehicle 0, proteasome-inhibitor control 100% | activation, % at 10 µM | 200,000 tested, 0.04% active | AID 1203;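 active = activation above the mean across all tested compounds plus 3 SD, cutoff set per campaign, cut at about 5.5% in these data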
HSF1 inhib: HSF1 inhibition | 300,000 tested, 0.77% active | AID 2098 | NIH3T3-HGL HSE-luciferase, MG132-induced, luminescence 8 h; stronger effect = lower value | activity change, negative = inhibition, % at 7.5 µM (by protocol);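 active = more than half of replicate wells show activity change below -50%, luminescence cut by over half; inconclusive = some wells, but at most half, below -50%; inactive = no replicate well below -50%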;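 also: luciferase reports HSF-1 transcriptional activity via heat shock element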
HSF1 activator: increases HSF-1 driven luciferase reporter signal; NIH3T3-HGL HSF-1 luciferase reporter, MG132, 8 h; 100% = twice DMSO control signal; activation, % at 9 µM; 300,000 tested, 1.7% active; AID 504408;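 active = mean replicate activation of at least 50% with a set share of replicates each reaching 50%; inconclusive = only one of those two conditions met; inactive = mean below 50% and too few replicates reaching it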
S1P3 antagonist: blocks the human S1P3 receptor. 170,000 tested, 0.27% active. CHO S1P3 NFAT-BLA reporter, FRET fluorescence, antagonist mode. inhibition, % at 4.98 µM;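 active = inhibition above the plate cutoff, the mean inhibition of test wells on that plate plus 3 SD, cut at about 28% in these data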;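 also: cells challenged with S1P at its EC80 of 0.8 µM; blue over green emission ratio from cleaved BLA substrate after 4 h stimulation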
S1P4 antag: antagonists of human S1P4 receptor | O95977 | S1P4-expressing cells, antagonist mode, reporter read-out | inhibition, % at 4.98 µM | 220,000 tested, 0.26% active | AID 1510; in the data active = inhibition above about 29%
S1P4 ag conf: human S1P4 agonism, confirmation. activation, % at 4.98 µM. AID 1523. 740 tested, 7% active. shares compounds with S1P4 agonist. S1P4 agonist cell-based reporter assay; in the data active = activation above about 12%
S1P1 ag: human S1P1 agonism as S1P4 agonist counter-screen. shares compounds with S1P4 agonist. 740 tested, 4% active. AID 1563. S1P1 agonist cell-based assay, activation. activation, % at 4.98 µM; in the data active = activation above about 21%
S1P4 antag conf: human S1P4 antagonism, confirmation | shares compounds with S1P4 antag | S1P4-expressing cell line, antagonist mode, reporter read-out | inhibition, % at 4.98 µM | 520 tested, 71% active; in the data active = inhibition above about 30%
S1P1 antag: counter-screen for S1P4 antagonists: antagonists of human S1P1 | cell-based S1P1 antagonist counterscreen, inhibition | 520 tested, 37% active | shares compounds with S1P4 antag | inhibition, % at 4.98 µM | AID 1564; in the data active = inhibition above about 40%;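 also: receptor stimulated with S1P near its EC80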
A number is an active result; - = inactive; ? = inconclusive; . = no result given.

SMILES	S1P4 agonist	Hsp70 activator	HSF1 inhib	HSF1 activator	S1P3 antagonist	S1P4 antag	S1P4 antag conf	S1P1 antag	others
CCOC(=O)c1sc(N/N=C/c2ccccc2)nc1C	-	-	-	-	-	-	.	.
Cc1ccc(Nc2cc(C)c3ccc(O)cc3n2)cc1C	11	.	-	-	-	75	80	-	S1P4 ag conf=-;S1P1 ag=-
C[C@H](NC(=O)c1nc[nH]c1C(=O)N[C@@H](Cc1ccccc1)C(=O)OCc1ccccc1)C(=O)OCc1ccccc1	.	.	-	-	.	.	.	.
Clc1cc(Cl)cc(C2=NC(Cc3ccccc3)CO2)c1 (stereo unspecified)	.	.	-	-	.	.	.	.
Cc1ccccc1NC(=O)N1CCc2ccccc2C1	-	-	-	-	-	32.3	80.1	-
CN1CCN(CCCNC(=O)c2ccc(/C=C3/Sc4ccccc4N(Cc4cccc(Cl)c4)C3=O)cc2)CC1	-	-	-	-	-	-	.	.
O=C(/C=C/c1ccccc1)CC(O)(c1ccccc1)C(F)(F)C(F)F (stereo unspecified)	-	-	-	-	.	58.5	106.4	-
CN(C)CCCNC(=O)/C(=C\c1ccc(-c2ccc(Br)cc2)o1)NC(=O)c1ccccc1	-	-	-	-	-	-	.	.
CC(C)c1ccc(CNc2c([N+](=O)[O-])c(=O)oc3ccccc23)cc1	-	-	-	-	-	32	-	-
COc1ccc(N(C(=O)CCl)C(C(=O)NCCc2ccccc2)c2cccs2)cc1 (stereo unspecified)	-	-	-93	-	-	30	99	-
COc1ccc2oc(=Nc3ccc(C(=O)O)cc3)c(C(=O)NCc3ccco3)cc2c1	-	-	-	-	-	-	.	.
COc1ccccc1NC(=O)CN1CCCCC1	-	-	-	-	-	-	.	.
Cn1cc([N+](=O)[O-])c(C(=O)Nc2cc(Oc3ccccc3)cc([N+](=O)[O-])c2)n1	-	-	-	-	-	37.1	111.4	-
Cc1ccc(N/C(N)=N/c2nc(C)cc(N3CCCCC3)n2)c(C)c1	-	-	.	.	-	45	45	-
CCOC(=O)COc1ccc(C(=O)Nc2cccc(Cl)c2C)cc1	-	-	-	-	-	33	-	-
CCOc1ccc(NC(=O)CC2C(=O)N(C)C(=S)N2Cc2ccco2)cc1 (stereo unspecified)	-	-	-	-	-	-	.	.
CC(NC(=O)c1c(F)cccc1Cl)c1ccc(-n2ccnc2)cc1 (stereo unspecified)	.	.	-	-	.	.	.	.
N=c1n(CCN2CCCC2)c2ccccc2n1CC(O)c1ccc(Cl)c(Cl)c1 (stereo unspecified)	55	-	-	-	-	38	71	60	S1P4 ag conf=-;S1P1 ag=-
O=C(c1nc(-c2ccccc2)n(-c2ccccc2)n1)N1CCN(S(=O)(=O)c2ccccc2)CC1	-	-	-	-	-	-	.	.
CN(C)CCCNC(=O)C1CCNCC1	-	-	-	-	-	-	.	.
c1cnc(Oc2ccc(-c3nnco3)cc2)cn1	-	-	-	-	-	37	-	-
NS(=O)(=O)c1ccc(CCNC(=O)C2CCCN2S(=O)(=O)c2cccc3nsnc23)cc1 (stereo unspecified)	.	.	-	-	.	.	.	.
CCCC(=O)OCCNc1cc(Sc2nc3ccccc3[nH]2)c2nonc2c1[N+](=O)[O-]	-	-	-	-	-	52	106	-
O=c1ccsn1Cc1ccccc1	-	-	-	-	-	33	36	-
Cc1cccc(-n2cc(CNCCc3nc(C)cc(C)n3)c(-c3cccc(F)c3)n2)c1	-	.	-	-	-	-	.	.
SMILES	S1P4 agonist	Hsp70 activator	HSF1 inhib	HSF1 activator	S1P3 antagonist	S1P4 antag	S1P4 antag conf	S1P1 antag	others
Cc1ccc(C)c(CNS(=O)(=O)c2c(C(=O)N3CCCC3)c(C)n(C)c2C)c1	.	.	-	-	.	.	.	.
C=CCNCc1ccccc1[N+](=O)[O-]	.	.	-	-	.	.	.	.
Nc1cccc2c1C(=O)N(C(=O)c1cccc(S(=O)(=O)N3CCCC3)c1)C2=O	-	-	-	-	.	31	-	-
N=C1SCC(=O)N1c1ncc(Cc2ccccc2Cl)s1	-	-	-	-	-	48.2	94.0	98.1
Cc1ccc(Sc2ccc(N)cc2C#N)cc1	-	-	-	-	.	-	.	.
CCOC(=O)C1=C(c2ccccc2)NC(=O)NC1c1ccc(O)c(Cl)c1 (stereo unspecified)	.	.	-	-	.	.	.	.
